# From PubChem BioAssay AID2599 (Sanford-Burnham Center for Chemical Genomics, 2010)
# Out of some 330,000 compounds screened, about 5,800 (1.8%) were called active. This excerpt belongs to a sample that is enriched for actives. A number with no mark means an inactive call.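 Rule for the calls: active = inhibition above about 50% at the single tested dose (limit read from the data); inactive = the rest.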
# Target: Sentrin-specific protease 6 (Homo sapiens) (UniProt Q9GZR1)
# Assay: inhibition of human SENP6 catalytic domain – biochemical, luminescence, uHTS, primary screen (AID 2599);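 note: plate controls were DMSO wells with enzyme for no effect and DMSO wells lacking enzyme for full effect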
# Details: Recombinant SENP6 catalytic domain, aminoluciferin luminescence; at 10 µM; hits give high values
# Chain of Sentrin-specific protease 6 (Homo sapiens) (Q9GZR1 628-1112 limits assumed): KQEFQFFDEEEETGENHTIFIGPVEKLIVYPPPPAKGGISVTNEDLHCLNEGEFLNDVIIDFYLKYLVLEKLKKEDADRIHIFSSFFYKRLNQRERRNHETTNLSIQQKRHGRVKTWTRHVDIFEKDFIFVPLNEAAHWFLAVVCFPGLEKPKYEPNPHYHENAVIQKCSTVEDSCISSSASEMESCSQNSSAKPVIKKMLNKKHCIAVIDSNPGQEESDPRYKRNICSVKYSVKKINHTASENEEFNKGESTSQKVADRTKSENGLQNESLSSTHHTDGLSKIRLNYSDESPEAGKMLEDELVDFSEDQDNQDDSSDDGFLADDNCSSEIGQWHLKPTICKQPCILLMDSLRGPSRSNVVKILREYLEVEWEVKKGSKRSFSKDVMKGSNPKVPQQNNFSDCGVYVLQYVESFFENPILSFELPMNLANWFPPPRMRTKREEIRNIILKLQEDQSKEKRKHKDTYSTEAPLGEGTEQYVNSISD
row,Compound,inhibition
1,CCOc1ccc(C(=O)Nc2cccc(-c3ccc4nncn4n3)c2)cc1,5.7%
2,CSCCC(NC(=O)c1ccco1)C(=O)NCCc1ccc(F)cc1 (configuration not stated),5.31%
3,Cc1ccc(/C(N)=N/OC(=O)COc2ccc(Cl)c(C)c2)cc1,-9.12%
4,COc1ccccc1C(=O)NNC(=O)c1ccc(NC(=O)c2ccccc2)cc1,5.14%
5,CC1(C)CC(=O)C=C(NCc2ccncc2)C1,11.9%
6,O=C(Nc1ccccc1)Nc1ccccc1C(=O)NCc1ccco1,75.2% (active)
7,CC1COC2C(O1)N(S(C)(=O)=O)CCN2S(C)(=O)=O (configuration not stated),-1.6%
8,CCCC1NC(=O)NC(C)=C1C(=O)OCC (configuration not stated),-6.49%
9,COc1ccc(-c2csc(NC(=O)COC(=O)Cc3ccc(Cl)cc3Cl)n2)cc1,20.8%
10,COC(=O)c1scc(S(=O)(=O)C(C)(C)C)c1-n1cccc1,-3.91%
11,O=C1c2ccccc2NC(c2ccc(-c3cccc(Cl)c3)o2)N1O (configuration not stated),2.11%
12,CNC(C)C#Cc1ccc2sc3cc(OC)c(OC)cc3c(=O)c2c1 (configuration not stated),78.2% (active)
13,O=C(N/N=C/c1cccnc1)c1cc2ccccc2cc1O,54.6% (active)
14,COc1cc(NC(=O)CSc2ccc(-c3cccnc3)nn2)cc(OC)c1,4.11%
15,COC(=O)c1ccc(NCC(=O)c2ccccc2)cc1,95.5% (active)
16,O=C(CC(c1ccccc1)c1ccccc1)NCC(O)c1ccc([N+](=O)[O-])cc1 (configuration not stated),-31.1%
17,O=[N+]([O-])c1ccccc1SNc1ccccn1,-6.35%
18,Cc1ccc(-c2nc(-c3ccncc3)no2)c(C)c1,49.8%
19,Cc1ccc(Nc2ncnc3c2cnn3C)c(C)c1,14.7%
20,Cc1ccc2sc(NNC(=O)c3ccc4c(c3)OCCO4)nc2c1C,12.7%
21,O=C(Nc1ccccc1C(F)(F)F)c1cc(-c2ccc(O)cc2)on1,1.85%

row,Compound,inhibition
1,CC(=O)c1sc(N/N=C\c2ccc(C)cc2)nc1C,23.9%
2,Clc1ccccc1SCc1nc2ccccc2[nH]1,39.4%
3,CN(C)S(=O)(=O)c1ccc(N2CCCC2)c(C(=O)Nc2cccc(F)c2)c1,-13.9%
4,Cc1ccc(-c2cn3cc(C)ccc3n2)cc1,65.4% (active)
5,Cc1ccc(N(C(=O)Cc2cccs2)C2C=CS(=O)(=O)C2)cc1Cl (configuration not stated),-12.7%
6,c1ccc(C[C@H]2CNCCN2CCC23CC4CC(CC(C4)C2)C3)cc1,1.32%
7,CCc1ccc(C(=O)COC(=O)c2ccco2)cc1,66.8% (active)
8,Cc1ccc(C)c(Cn2cnc3c(oc4ccccc43)c2=O)c1,9.24%
9,CN(Cc1ccccc1F)C(=O)C(Cc1ccccc1)NC(=O)c1ccccc1 (configuration not stated),-9.94%
10,COc1ccc2c(c1OC)C(=O)OC2Nc1nc(-c2ccccc2)cs1 (configuration not stated),-5.84%
11,Cc1ccc(S(=O)(=O)N2CCN(c3ccccc3)CC2)cc1C,4.47%
12,O=C1N/C(=C/c2cccs2)C(=O)N1Cc1ccc(F)cc1,-6.09%
13,Cc1[nH]n(-c2ccc([N+](=O)[O-])cc2)c(=O)c1C=NCCN1CCN(C(=O)c2ccccc2F)CC1,87% (active)
14,COc1ccccc1CCNC(=O)CSc1nnc2ccc(-c3cccnc3)nn12,17%
15,O=C(O)c1ccc(N/N=C/c2ccc3ncccc3c2)cc1,101% (active)
16,CC(C)C(=O)NC(NC(=S)NC1CCS(=O)(=O)C1)C(Cl)(Cl)Cl (configuration not stated),-19.9%
17,CCC(CO)Oc1cc(NC(=O)c2cccc3ccccc23)c2ncn(C(C)C)c2c1 (configuration not stated),-4.87%
18,Cc1ccc(O)c(CCc2ccccc2)n1,8.36%
19,Cc1oc(-c2ccccc2Cl)[n+]([O-])c1C,-2.99%
20,CC(C)[C@H](NC(=O)N1CC(=O)Nc2ccccc21)C(=O)N[C@@H](Cc1c[nH]c2ccccc12)C(=O)O,-5.26%
21,O=C(c1ccc(F)cc1)c1cn(Cc2ccc(F)cc2)c2cc3c(cc2c1=O)OCCO3,-4.67%

row,Compound,inhibition
1,Cc1cc(C)c(NC(=O)CN2CCOCCOCCOCCOCC2)c(C)c1,-4.6%
2,CS(=O)(=O)n1nc(-c2ccco2)nc1N,12.1%
3,Cc1ccc(NC(=O)c2ccccn2)cc1S(=O)(=O)N1CCOCC1,-7.58%
4,O=C(Nc1ccccc1)c1ccc2c(c1)OCO2,85.1% (active)
5,CC(C)C(=O)Nc1ccc(C(=O)NNC(=O)c2cccs2)cc1,3.9%
6,Cn1c(Nc2cccc(Cl)c2)nc2ccccc21,21.9%
7,CCCCCC(O)(CCN1CCCCC1)c1ccccc1 (configuration not stated),5.63%
8,O=c1c(-c2ccccc2Cl)c[nH]n1-c1ccccc1,5.63%
9,CCC(=O)Nc1ccc(C(=O)Nc2cccc(OC)c2)cc1,51.2% (active)
10,Cc1ccnc(Nc2nc3ccccc3s2)n1,78.6% (active)
11,O=C(Cn1c(=S)nc2ccccn21)N1CCc2ccccc2C1,-12.6%
12,CCOc1cc2[nH]c(=S)n(CCCN3CCCC3=O)c(=O)c2cc1OCC,-8.53%
13,CC(=O)Oc1ccc(-c2nc3c(C)cccc3c(=O)o2)cc1,13.4%
14,Cc1sc(NC(=O)c2ccc3ncsc3c2)c(C(N)=O)c1C,71.4% (active)
15,Cc1noc(C)c1COc1ccc2ccc(=O)oc2c1,-9.61%
16,CCN(CC)S(=O)(=O)c1ccc(-c2cn3ccc(C)cc3n2)cc1,11.7%
17,COc1ccccc1CC(=O)Nc1ccc(F)cc1F,-5.72%
18,COc1ccc(-c2oc3ncn(Cc4ccco4)c(=N)c3c2-c2ccc(OC)cc2)cc1,-13.1%
19,CC(NC(=O)COC(=O)c1ccc2ccccc2n1)c1ccccc1 (configuration not stated),-2.28%
20,COc1ccc(-c2n[nH]c3c2CN(C(=O)c2ccc(F)cc2)CC3)cc1,-10.3%
